# Screening results as filed in PubChem.
# LMNA splice mod – modulators of lamin A splicing. 200,000 tested, 0.01% active. Potency, µM (titrated, usually from 46.1 µM), for the others: at the top dose ratio change, negative = inhibition, most hits filed as inhibitors. AID 1487. HeLa LMNA splicing GFP/RFP minigene ratio, 48 h; active means well fitted inhibition curve with a large enough effect in the signal ratio, with a control signal flat, not every such curve was filed as active; inconclusive means small, poorly fitted or top-dose-only effect, or effect the other way, or a change in a side signal; the % refers to the signal ratio; further: potency means the concentration at half of the fitted maximal effect
#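 S3 HeLa stable clones carrying a lamin A-EGFP splicing minigene plus DsRed2 were seeded at 600 cells/well in Opti-MEM with 2% FBS, pin-dosed and incubated 48 h at 37°C. Acumen cytometry (488 nm) gave the GFP/RFP total-intensity ratio.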
# IMPase inh – membrane-permeable compound that blocks inositol monophosphatase; CHO-M1 cells, IP1 accumulation, HTRF TR-FRET ratio; inhibition (IP1 accumulation), % at 46.1 µM; 120,000 tested, under 10 active; AID 901; active means well fitted curve in the direction sought with a large enough effect in the signal ratio, not every such curve was filed as active; inconclusive means small, poorly fitted or top-dose-only effect, or a change in a side signal; inactive means no such curve, though single readings can be large or run the other way; the % refers to the signal ratio;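 further: cells stimulated with carbachol in lithium chloride buffer; plate controls were DMSO basal wells for no effect and reference inhibitor wells for full effect; higher means more IMPase inhibition seen as more IP1 and lower FRET ratio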
# Target sequence (P97697 whole entry, looked up): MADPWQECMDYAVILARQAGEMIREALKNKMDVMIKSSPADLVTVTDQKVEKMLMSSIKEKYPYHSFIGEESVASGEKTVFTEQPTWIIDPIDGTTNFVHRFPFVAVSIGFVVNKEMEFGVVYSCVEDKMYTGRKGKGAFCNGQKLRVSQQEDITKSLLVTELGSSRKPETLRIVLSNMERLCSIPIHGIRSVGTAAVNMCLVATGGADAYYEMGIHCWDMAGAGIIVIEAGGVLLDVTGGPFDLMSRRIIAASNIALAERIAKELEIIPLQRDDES
#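 CHO-M1 cells (CHO stably expressing M1 receptor), compound up to 46 uM final, stimulated with carbachol (50 uM as added) in buffer with 50mM LiCl, pH 7.4, 30 min at 37C. Cytosolic IP1 read by TR-FRET; AC50 from Hill fits.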
# ALDH1A1 block – ALDH1A1 (human) enzyme inhibition; P00352; Purified ALDH1A1, NADH fluorescence, propionaldehyde substrate; Potency, µM (titrated, usually from 75.3 µM), inactives show at the highest dose activity, negative = inhibition, usual class: inhibitors; 220,000 tested, 7.3% active; AID 1030;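 further: potency means the concentration at half of the fitted maximal effect; plate controls were no enzyme wells and a reference inhibitor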
# Luc counter – Kinase-Glo luciferase inhibition (counter-screen); Q27757; Kinase-Glo luciferase, ATP luminescence, 8 min; 200,000 tested, 0.28% active; Potency, µM (series often up to 38.3 µM), for the others: top-dose activity change, negative = inhibition, most hits filed as inhibitors; active means well fitted inhibition curve with a large enough effect; inconclusive means small, poorly fitted or top-dose-only effect; further: potency means the concentration at half of the fitted maximal effect; nearly all actives have a fitted effect of over 60% in size
#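 Luminescence was the read-out, taken after 8-minute incubation at ambient temperature. Luciferase turned over luciferin with 10 uM ATP in imidazole pH 7.2 buffer containing KCl, MgCl2, Tween 20 and BSA.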
# PNC inhibitor – blocks assembly of the perinucleolar compartment. PC3M PTB-GFP, PNC prevalence imaging, 16 h; hits give low values. activity change (PNC), negative = inhibition, % at 10 µM. 140,000 tested, 3.1% active. AID 2417;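 active means readout at or below -70, meaning at least 70% loss of cells showing the perinucleolar compartment, a nuclear body marking cancer cells; inconclusive means readout between -30 and a set limit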;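 further: plate controls were DMSO wells for no effect and camptothecin positive control wells for full effect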
#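 Read-out is percentage of cells bearing a perinucleolar compartment, from automated 20x imaging of fixed, Hoechst-stained PC3M PTB-GFP cells. Cells were seeded 4 h, then exposed 16 h to compound (23 nl of library stock) in duplicate plates.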
# HPGD inh – blocks human HPGD enzyme activity; purified HPGD, NADH fluorescence kinetic, PGE2 substrate; 150,000 tested, 4.3% active; Potency, µM, for the others: top-dose activity change, negative = inhibition, usual class: inhibitors; P15428; AID 894; further: potency means the concentration at half of the fitted maximal effect
# Target sequence (P15428 whole entry, looked up): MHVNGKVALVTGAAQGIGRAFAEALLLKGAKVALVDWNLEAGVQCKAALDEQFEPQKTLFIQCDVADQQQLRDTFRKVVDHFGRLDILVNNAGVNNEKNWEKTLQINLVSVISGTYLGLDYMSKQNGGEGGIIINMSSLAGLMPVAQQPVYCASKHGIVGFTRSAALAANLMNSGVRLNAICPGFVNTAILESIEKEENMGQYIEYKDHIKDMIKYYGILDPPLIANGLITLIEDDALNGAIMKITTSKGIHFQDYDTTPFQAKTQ
#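 20 nM HPGD preincubated 15 min at room temperature with compound in 50 mM Tris-HCl pH 8, 0.01% Tween 20. Started with 1 mM NAD+ and 30 uM prostaglandin E2; NADH fluorescence (360/450 nm) read 5 times over 30-s intervals, last minus first.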
# Active calls of the source: *; ? = inconclusive; · = not tested or not shown; ! = not active in a repeat; [ ] = dose if it differs, or a comment. This is a sample that favours compounds with a hit; in the whole collection about 10% have one here. Unless noted, the call rests on the fitted dose curve; in most records, active means well fitted inhibition curve with a large enough effect (not every such curve was filed as active); inconclusive means small, poorly fitted or top-dose-only effect, or another doubt; inactive means no such curve, though single readings can be large or run the other way. Unless noted, on the % scale 0 is the no-effect control and ±100 the full control effect.
SMILES,LMNA splice mod,IMPase inh,ALDH1A1 block,Luc counter,PNC inhibitor,HPGD inh
CCN(CC)S(=O)(=O)c1cc(NC(=O)CSc2nnc(-c3cccs3)o2)ccc1C,-4%,6,-2%,0%,-1,-15%
O=C(O)[C@@H]1CCCN1Cc1cc2ccccc2c2ccccc12,·,·,-5%[13.5 µM],0%[7.66 µM],·,-9%
Cc1cccc(N2C(=O)CC(N3CCN(Cc4ccc5c(c4)OCO5)CC3)C2=O)c1 (stereo not given),0%,10,22µM*,0%,?,-1%
COc1ccc(Cl)cc1NC(=O)c1cc(S(=O)(=O)N(C)Cc2ccccc2)ccc1F,-11%[46 µM],·,·,·,·,·
O=C(c1cc([N+](=O)[O-])ccc1N1CCCCC1)N1CCCC1,7%,·,28µM*,-2%,?,-4%
CC(=O)c1ccc2c(c1)C1C=CCC1C(c1ccc(S(=O)(=O)N3CCOCC3)cc1)N2 (stereo not given),?,·,25µM*,-7%,70,-9%
C=C(C)C1Cc2c(C)nn(-c3nc(C)cc(C)n3)c2C1 (stereo not given),?,-16,20µM*,-9%,6,-17%
O=c1[nH]c(=O)n(CCO)c2nnn(Cc3ccccc3)c12,-10%,2,-9%,-3%,?,28µM*
O=C(NCC1CCCO1)c1csc2c1CCCC2 (stereo not given),1%,4,-11%,-2%,-14,20µM*
CC/C=C/C#N,·,·,10%,·,·,-8%
COc1cc(/C=N/NC(=O)Cc2cccs2)c([N+](=O)[O-])cc1OC,-2%,·,?,-1%,55,-12%
CCC(C)(C)n1nnnc1CN(Cc1ccc(Cl)cc1)Cc1ccco1,1%,11,10µM*,3%,?,-13%
Cc1cc(NS(=O)(=O)c2ccc(NC(=O)COc3c(C)ccc(C)c3C)cc2)nc(C)n1,·,4,·,·,·,·
COc1ccc(CNC(=O)c2ccc3c(=O)n(CCCN4CCCC4=O)c(=S)[nH]c3c2)cc1,-9%[46 µM],·,28µM*,-2%,·,·
Cc1cccc(NC(=S)NNC(=O)c2csc3c2CCC(C)C3)c1 (stereo not given),?,-2,22µM*,-3%,-17,-8%
Cc1cc(C(=O)N/N=C/C=C/c2cccc([N+](=O)[O-])c2)n[nH]1,·,·,-7%,3%,·,·
COc1cc(/C=N/n2cnn(Cc3ccccc3Cl)c2=S)cc(OC)c1OC,?,·,?,9%,·,·
CC(=O)c1c(C)n(-c2cccc(C)c2)c2ccc(OC(=O)COc3ccccc3)cc12,·,10,·,·,·,·
CCc1nnc(NC(=O)CCN(c2cc(C)cc(C)c2)S(=O)(=O)c2ccc(Cl)cc2)s1,?,0,5%,·,-94*,·
Cc1cc(OC(C)C(=O)Nc2c(C(=O)c3ccc(F)cc3)oc3ccccc23)ccc1Cl (stereo not given),·,0,·,·,·,·
CCc1nnc2c3ccccc3nc(Nc3ccc(F)c(Cl)c3)n12,·,-4,·,·,·,·
O=C1CSC(=NC2CCCCC2)N1,-12%,-11,7.9µM*,0%,?,-8%
Cc1cccc(NC(=O)CSc2nc(=O)n(Cc3ccncc3)c3c2CCC3)c1C,-11%[46 µM],·,·,·,·,·
O=S(=O)(NCCc1csc2nc(-c3ccc(F)cc3)nn12)c1ccc2c(c1)OCCO2,13%[46 µM],·,·,·,·,·
Oc1ccc(Nc2nc(-c3ccc(Cl)cc3)cs2)cc1,·,·,6%,1%,·,-20%
SMILES,LMNA splice mod,IMPase inh,ALDH1A1 block,Luc counter,PNC inhibitor,HPGD inh
COc1ccccc1N1CCN(C(=O)c2ccc3nc(-c4ccco4)c(-c4ccco4)nc3c2)CC1,?,11,13µM*,1%,23,-17%
CNC(=S)N1N=C(c2ccc(Br)cc2)CC1c1ccc(OC)cc1 (stereo not given),?,·,7.1µM*,-5%,-121*,35µM*
CCN(CC)S(=O)(=O)c1cccc(-c2n[nH]c(=S)n2CC(C)C)c1,·,·,7.9µM*,·,·,·
COc1ccc(N2CCN(CCCNC(=O)c3nnc(Cc4ccccc4Cl)o3)CC2)cc1,·,10,·,·,·,·
O=C(O)c1ccc(N2CC3CC(C2)c2cccc(=O)n2C3)c(NC(=S)Nc2ccc(Br)cc2)c1 (stereo not given),·,·,?,-2%,·,·
CCOC(=O)c1c(NC(=O)CCCOc2ccc(C(C)(C)C)cc2)sc2c1CCCC2,·,-3,·,·,·,·
COc1cc(S(=O)(=O)N2CCN(Cc3ccc4c(c3)OCO4)CC2)c(C)cc1C,?,1,3%,0%,-119*,-11%
N[C@@H](Cc1c[nH]c2ccc(O)cc12)C(=O)O,?,9,28µM*!,-3%,·,-9%
CCOC(=O)c1cc2c(nc1NC(=S)Nc1ccccc1)CC(C)(C)OC2,-6%,-6,14µM*,1%,-82*,-4%
O=C(c1cc2ncc(CCCl)cn2n1)N1CCCCCC1,10%,·,?,0%,20,1µM*
NC(=O)COC(=O)CNC(=O)c1ccc(Cl)cc1,11%,9,2µM*,0%,19,0%
CCOC(=O)N1CCC(NC(=O)C2CCN(C(=O)N3CC(C)Oc4ccccc43)CC2)CC1 (stereo not given),-5%,-1,?,0%,-2,-8%
Cc1ccccc1CSCC(=O)NC1CCCC1,2%,2,8%,18%,-28,18µM*
O=C(c1ccc(-c2ccccc2)cc1)N1CCN(C(=O)c2ccco2)CC1,?,2,?,-3%,?,-12%
CC1(C)CC(=O)c2sc(NC(=O)c3ccccc3)nc2C1,·,·,2.8µM*,-15%,·,·
COCCOC(=O)C1=C(C)NC2(O)c3ccccc3C(=O)C12O (stereo not given),·,·,11µM*,2%,·,·
O=C(O)c1ccncc1.O=C(O)c1ccncc1.[Cl][Pt]([Cl])([Cl])[Cl],·,·,2.2µM*,-8%[7.66 µM],·,4µM*
CCCn1c(SCC(=O)N2CCc3ccccc3C2)nc2c1c(=O)n(C)c(=O)n2C,7%,-7,-9%,1%,52,-2%
O=C(NCC(O)COc1ccc([N+](=O)[O-])cc1)Nc1ccccc1 (stereo not given),·,·,20µM*,·,·,·
Oc1cccc(C(=S)N2CCN(Cc3ccccc3)CC2)c1,-3%,12,11µM*,4%,-24,14µM*
COC(C)=O,·,·,?,·,·,-2%
COc1ccc(OC)c2sc(N3CCCCC3)nc12,13%,23,?,-3%,-18,16µM*
Cc1nc2ccccc2c(=O)n1/N=C/c1ccc([N+](=O)[O-])o1,·,·,19µM*,·,·,·
